SF-1 inh: blocks the human nuclear receptor SF-1. Q13285. CHO-K1 Gal4-SF-1 LBD luciferase reporter. inhibition, % at 10 µM. 65,000 compounds, 0.55% hits. AID 525;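 active = inhibition above the mean inhibition of all tested compounds plus 3 SD, cut at about 48% in these data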;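 also: 0% = SF-1 transfected cells with DMSO and 100% = mock-transfected cells lacking SF-1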
Target sequence (Q13285 whole entry, looked up, the tested form may be a part): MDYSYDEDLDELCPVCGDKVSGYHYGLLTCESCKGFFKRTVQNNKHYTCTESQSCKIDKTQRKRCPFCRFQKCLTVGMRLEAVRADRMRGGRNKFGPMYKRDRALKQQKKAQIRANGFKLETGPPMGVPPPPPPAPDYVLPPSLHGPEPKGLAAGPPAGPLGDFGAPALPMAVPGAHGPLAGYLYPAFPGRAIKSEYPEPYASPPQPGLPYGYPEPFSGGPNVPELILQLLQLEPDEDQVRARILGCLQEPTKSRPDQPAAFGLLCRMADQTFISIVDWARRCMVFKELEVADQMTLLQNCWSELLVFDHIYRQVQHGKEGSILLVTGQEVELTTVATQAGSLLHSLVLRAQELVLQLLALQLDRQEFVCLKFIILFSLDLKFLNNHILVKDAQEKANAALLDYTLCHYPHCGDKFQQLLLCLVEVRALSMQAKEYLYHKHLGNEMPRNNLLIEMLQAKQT
Starred values were filed as active, the others as inactive. The sample as a whole holds a higher share of hits than the screen did.

SMILES | SF-1 inh
COc1ccc(N=c2scc(-c3ccc(S(=O)(=O)N4CCOCC4)cc3)n2CCCO)cc1 | 64*
COc1ccc(-c2noc(C3CCCN(C(=O)CCc4ccccc4)C3)n2)cc1 (stereo not given) | 4
COc1ccc(CNc2nc3c(c(=O)n(Cc4ccc(F)cc4)c(=O)n3C)n2C)cc1 | 5
COc1ccc(-n2ncc3c(N4CCCCC4)ncnc32)cc1 | 84*
CCOC(=O)C1CCN(C(=O)CC(NS(=O)(=O)c2ccc(OC)cc2)C(C)C)CC1 (stereo not given) | -2
CCSC1=C(C#N)C(c2ccccc2OC)CC(=O)N1 (stereo not given) | -6
CCCc1ccc(-c2ccc(F)c(N)c2)nc1 | 60*
CCOc1ccccc1-c1nc(-c2ccc(C)nc2OC)no1 | -58
CC(C)(C)c1ccc(OCc2nc(-c3ccccn3)no2)c(Br)c1 | -71
Cc1cc(C)n2nc(SCC3COc4ccccc4O3)nc2n1 (stereo not given) | -55
COC(=O)c1ccc(CSc2nc3c(c(=O)n2-c2ccc(Br)cc2)SCC3)o1 | 7
COCCn1c(C)cc(C(=O)COC(=O)c2ccc3ncsc3c2)c1C | -52
O=C1CC(NCCN2CCOCC2)C(=O)N1Cc1ccc(N2CCCC2=O)cc1 (stereo not given) | -4
O=C(COc1ccc(-c2ccccc2)cc1)N1CCN(C(=O)c2cccnc2)CC1 | -16
Cc1cnc(NC(=O)COc2ccccc2Cl)s1 | 60*
CS(=O)(=O)N1CCN(c2nc(-c3ccc(F)cc3)cs2)CC1 | -24
COc1cccc(NC(=O)CSc2nnc(-c3cc(C)n(-c4ccccc4)c3C)o2)c1 | 67*
O=C(CNc1ccc(Oc2ccccc2)cc1)N1CCOCC1 | -10
CCOC(=O)c1cnc(-n2nc(C)cc2C)nc1NC1CCCCC1 | 87*
Cc1ccc(C(C)C)c(OCCNc2nc3c(c(=O)n(C)c(=O)n3C)n2C)c1 | 49*
Cc1cc(NO)nc(-c2ccc(Br)cc2)n1 | -64
Cn1c(=O)c2c(nc(NCc3ccco3)n2C/C=C/c2ccccc2)n(C)c1=O | 53*
CC(CCc1ccccc1)NC(=O)c1cc2sccc2n1C (stereo not given) | 4
CCCCNC(=O)c1nnn(-c2ccccc2)c1N | -67
Cc1cc(F)ccc1S(=O)(=O)Nc1ccccc1C(=O)Nc1ccc2[nH]c(=O)[nH]c2c1 | 9
SMILES | SF-1 inh
CN(C)c1oc(-c2ccc(OCc3ccccc3)cc2)nc1C#N | -61
CC(=O)N1CCc2cc3nc(C)cc(C)c3cc21 | 0
CCOCCCN(C(=O)c1ccco1)C(C(=O)NC1CCCC1)c1cccc(OC)c1OC (stereo not given) | 10
COc1cc(C2C(C#N)=C(C)NC3=C2C(=O)c2ccccc23)cc(OC)c1OC (stereo not given) | 82*
COc1cccc(NC(=O)c2nc3ncccn3n2)c1 | -10
CN1C(=O)c2ccc(C(=O)NC3CCCCC3)cc2C1=O | -6
CC(NC(=O)C1CCC(=O)N1Cc1ccc(F)cc1)c1ccc2c(c1)OCCO2 (stereo not given) | -9
Cc1ccc2cc(C(c3nnnn3Cc3ccccc3)N3CCN(c4ccccc4)CC3)c(=O)[nH]c2c1 (stereo not given) | -5
CCN(CC)S(=O)(=O)c1ccc2oc(C(=O)NCC3COc4ccccc4O3)c(C)c2c1 (stereo not given) | 6
CCCCOc1ccc(OC(=O)c2cccnc2)cc1 | 66*
COc1ccc(-n2nc(C(=O)NCc3ccco3)c3c4ccccc4n(C)c3c2=O)cc1 | 26
Cc1ccc(-n2c(C)nc3oc4ccccc4c(=O)c3c2=O)cc1 | -18
COc1cccc(C(=O)Nc2ccc(NC(C)=O)cn2)c1 | -35
CN(C)S(=O)(=O)c1ccc(C(=O)Nc2ccc(CN3CCCC3)cc2)cc1 | 11
Cc1ccc(-c2nsc3c(N4CCC(C(N)=O)CC4)ncnc23)cc1 | 49*
CC1CCc2c(sc(NC(=O)c3noc4c3CCCC4)c2C(N)=O)C1 (stereo not given) | -50
O=C(Nc1ccc2c(c1)OCCO2)c1ccc(Br)o1 | -59
CC(C)(C)c1ccc(-c2noc(CCC(N)=O)n2)cc1 | 87*
CC(C)CCSc1nc(N)c(C#N)cc1C#N | -3
C=CCc1c(C)nc(SC)nc1Nc1ccc(C(C)=O)cc1 | -14
c1csc(CSc2nc3ccccc3s2)c1 | -52
Nc1nc(-c2ccc3c(c2)OCCO3)cs1 | -64
Cc1ccc(SCCNC(=O)C(CO)(CO)CO)cc1 | -5
CC(=O)NCc1ccc(-c2csc(N)n2)s1 | 7
O=C(c1cccs1)c1cn(CC(=O)N2CCc3ccccc3C2)c2ccccc12 | 4
SMILES | SF-1 inh
Cn1c(SCC(=O)Nc2ccc3c(c2)OCCO3)nnc1-c1ccco1 | -16
CC(C(=O)NC1CCCC1)N(Cc1ccc2c(c1)OCO2)C(=O)c1snc(C(N)=O)c1N (stereo not given) | 5
O=C(/C=C/Nc1ccc(F)c(Cl)c1)c1ccco1 | -55
Brc1ccc(-c2cnc(-c3cccs3)o2)cc1 | -52
Cc1cccc(OCC(O)CN2CCN(C3CCCCC3)CC2)c1 (stereo not given) | -36
c1ccc(OCCSc2nnc3sc4ccccc4n23)cc1 | 54*
COc1cc2nc(COc3ccc(C#N)cc3)n(CC#N)c(=O)c2cc1OC | 10
COc1ccc(-c2noc(CCC(=O)NCCN3CCN(c4ccccc4F)CC3)n2)cc1 | 5
COc1ccc(OC)c(NS(=O)(=O)c2ccc(N3CCCC3=O)cc2)c1 | 53*
COc1ccc2c(c1)c(C(=O)CNc1nc(C)cs1)c(C)n2C | 6
COc1ccccc1NC(=O)N1CCN(c2ccccn2)CC1 | 13
Cc1nnc(SCCN2CCOCC2)n1C | -13
Cc1c(-c2nc(N)nc(Nc3ccccc3)n2)oc2ccccc12 | -162
COc1ccc2cc(C(=O)NCc3ccco3)c(=O)oc2c1 | 11
COc1ccc(S(=O)(=O)N2CCCC2C(=O)Nc2ccc(O)cc2)cc1 (stereo not given) | 1
CCOc1ccc(NC(=O)c2ccccc2OC)cc1 | -73
c1ccc(Nc2nc3ccccc3[nH]2)nc1 | -55
O=C(CN1CCOCC1)N(c1ccccc1)c1ccc2ccccc2c1 | 7
O=C(CN1C(=O)CSC1=O)Nc1ccc(F)c(F)c1F | 4
O=C(O)C1CC=CCC1C(=O)Nc1ccc(S(=O)(=O)N2CCCc3ccccc32)cc1 (stereo not given) | -12
CC(C)c1ccc(NC(=O)C2CCCN(S(=O)(=O)c3cnc[nH]3)C2)cc1 (stereo not given) | -6
COc1cccc(-c2nc(CS(=O)(=O)CC(=O)N3CCN(C)CC3)c(C)o2)c1 | -7
COc1ccc(-c2cc(C(=O)OC3CCOC3=O)c3ccccc3n2)cc1OC (stereo not given) | -6
CCOCCCNc1ccc(-c2ccccc2)nn1 | -58
O=C1NCCCC1C(=O)NCCN1C(=O)CCC1=O (stereo not given) | -16
SMILES | SF-1 inh
COc1ccccc1-n1nnnc1SCC(=O)Nc1cc(C)on1 | 3
[O-][N+]1=c2ccc(Nc3ccccc3)cc2=NC12CCCCC2 | 62*
O=C(Cn1c(=O)sc2ccccc21)NCCOc1ccccc1F | -10
CCC(C)(C)n1nnnc1C(c1cccc(C#N)c1)N1CCN(c2cccc(C)c2C)CC1 (stereo not given) | 8
COc1cccc(-n2nnnc2SCC(=O)Nc2cccc(C)n2)c1 | 1
Cc1cc(C)n(-c2nc(NC(C)C)nc(NC(C)C)n2)n1 | 53*
CCCc1nnc(NC(=O)CCC(=O)N2CCCCCC2)s1 | 8
O=C(O)c1cccc(COc2ccccc2Cl)c1 | 94*
Cn1c(=O)c2cn3c(c2n(C)c1=O)C(c1ccccc1)CC(c1ccccc1)=N3 (stereo not given) | -8
CCOc1cc(C(=O)Nc2ccc(S(=O)(=O)N3CCOCC3)cc2)cc(OCC)c1OCC | -12
Cc1cccc(-n2ncc3c(N4CC(C)CC(C)C4)ncnc32)c1 (stereo not given) | -51
CCOC(=O)c1c(C)[nH]c(C(=O)Nc2ccc3c(c2)OCO3)c1C | -132

From PubChem
